MITF inh: blocks human microphthalmia-associated transcription factor; AlphaScreen MITF homodimerization, bead proximity signal; inhibition, % at 2.6 µM; actives 0.91% (n = 650,000); AID 1259374; in the data active = inhibition above about 50%
FBW7 act: human FBW7 E3 ligase activation, primary screen; Q969H0; AlphaScreen FBW7–phospho-cyclin E peptide binding, activator screen; normalized activity (activation), % at 26.1 µM; actives 0.13% (n = 650,000); in the data active = normalized activity above about 1.9%;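 also: purified mutant Fbw7 with reduced substrate affinity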
TEAD-YAP inh: TEAD-YAP interaction inhibition; HEK-TIYL cells, TEAD-Gal4/YAP UAS-luciferase luminescence; inhibition, % at 9.12 µM; actives 1.4% (n = 640,000); in the data active = inhibition above about 32%
GPR151 activ: activates the human receptor GPR151; PathHunter beta-arrestin GPR151 cells, luminescence; Q8TDV0; activation, % at 11.2 µM; actives 1% (n = 650,000); in the data active = activation above about 4.9%
GPR151 conf act: confirmation of human GPR151 activators; 6,700 tested, under 10 active; AID 1508609; GPR151 PathHunter beta-arrestin cells, luminescence, 90 min; % of EA-reagent control over plate median; shares compounds with GPR151 activ; activation, % at 11.2 µM;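 active = mean percent activation across replicates above the confirmation screen cutoff of 4.91%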
GPR119 ag: activates human GPR119 in a GPR151 counter-screen; shares compounds with GPR151 activ; GPR119 PathHunter beta-arrestin cells, luminescence, 90 min; 0 = compound-well median, 100 = enzyme-acceptor control; activation, % at 11.2 µM; actives 0.3% (n = 6,700);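 active = mean percent activation in the counterscreen above 29.09%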;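 also: counterscreen on off-target GPR119 to flag nonselective hits from the GPR151 activator screen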
Each line names hits and unclear results; the compound was inactive in the other large screens (follow-up assays come after a bar, where shown); ! = a repeat was not active. Most compounds without a hit are left out; they make up all but 3.4% or so of the library.

Oc1ccccc1CNc1ccc2c(c1)OCCO2	none
CC(C)(C)c1nc(Cc2ccc([N+](=O)[O-])cc2)no1	GPR151 activ 8.6 | GPR151 conf act inactive | GPR119 ag inactive
c1nc(NCC2CCCO2)c2c3c(sc2n1)CCC3 (configuration not stated)	GPR151 activ 7.6 | GPR151 conf act inactive | GPR119 ag inactive
Cc1n[nH]c(C)c1S(=O)(=O)N1CCN(c2ccccc2)CC1	none
CC(C)NC(=O)CCCCCn1nnc2ccccc2c1=O	none
C=CCc1ccccc1OCc1nc(=S)[nH][nH]1	none
CCC(C)NC(=O)C1=CC(c2cccc(OC)c2)=NS(=O)(=O)N1C (configuration not stated)	GPR151 activ 5.2 | GPR151 conf act inactive | GPR119 ag inactive
O=C(CSc1nc(Nc2ccc3c(c2)OCO3)c2ccccc2n1)c1ccccc1	GPR151 activ 5.3 | GPR151 conf act inactive | GPR119 ag inactive
NC(=O)c1ccc(Nc2nccc(-c3ccc(Cl)cc3)n2)cc1	GPR151 activ 5.6 | GPR151 conf act inactive | GPR119 ag inactive
C=CCOc1ccccc1C(c1c(C)[nH][nH]c1=O)c1c(C)[nH][nH]c1=O	GPR151 activ 9.5 | GPR151 conf act inactive | GPR119 ag inactive
N#C/C(=C\c1ccc(-c2ccc(F)cc2)o1)C(=O)NCC1CCCO1 (configuration not stated)	GPR151 activ 5.5 | GPR151 conf act inactive | GPR119 ag inactive
O=C(O)CCCC(=O)N1CCC(N2C(=O)Cc3ccccc32)CC1	GPR151 activ 9.2 | GPR151 conf act inactive | GPR119 ag inactive
CN(C(=O)c1cccc(S(=O)(=O)N2CCCCC2)c1)c1ccccc1	none
C=CCn1c(SCC(N)=O)nnc1-c1ccc(Br)cc1	GPR151 activ 6.2 | GPR151 conf act inactive | GPR119 ag inactive
CCOC(=O)c1sc2nc3c(C)cc(C)cc3cc2c1N	none
CCN(CC)C(=O)CN1C(=O)C2CCCN2C(=O)c2ccccc21 (configuration not stated)	none
CCOC(=O)C1(Cc2cccc(OC)c2)CCN(CCO)CC1	GPR151 activ 7.9 | GPR151 conf act inactive | GPR119 ag inactive
COc1ccc(-n2nc3ccc(NC(=O)c4ncn[nH]4)cc3n2)cc1Cl	GPR151 activ 5.0 | GPR151 conf act inactive | GPR119 ag inactive
CC1CN(C2CCN(Cc3ccc(Br)cc3)CC2)CC(C)O1 (configuration not stated)	none
O=C(OCc1cccc([N+](=O)[O-])c1)c1cc(Cl)ccc1O	GPR151 activ 7.2 | GPR151 conf act inactive | GPR119 ag inactive
CC(C)n1cnc2c(NCCCN3CCCC3=O)nc(NCCCN3CCCC3=O)nc21	none
COC(=O)c1ccccc1NC(=O)CSc1nnc(NC(=O)C2CCC2)s1	none
O=C(COc1ccc(C(=O)N2CCN(CCc3ccccc3)CC2)cc1)C1CC1	GPR151 activ 5.1 | GPR151 conf act inactive | GPR119 ag inactive
COc1ccc(NS(=O)(=O)c2cc3c(cc2C)N(C)CCO3)c(OC)c1	GPR151 activ 7.3 | GPR151 conf act inactive | GPR119 ag inactive
COc1cc(CN2CCCC2)cc(OC)c1OC	none
Cc1nn(CC(=O)Nc2ccc(Oc3ccc(Cl)cc3)cc2)c(C)c1[N+](=O)[O-]	none
Cc1ccc(NC(=O)c2c(NC(=O)c3cccs3)sc3c2CCCC3)cc1	none
NC(=NCCC[C@H](N)C(=O)O)NO	GPR151 activ 5.5 | GPR151 conf act inactive | GPR119 ag inactive
CC1=CC(C)C(CNCCN2CCNCC2)C(C)C1 (configuration not stated)	GPR151 activ 4.9 | GPR151 conf act inactive | GPR119 ag inactive
CCOc1ccc2c(-c3ccccc3)cc(=O)oc2c1	none
CN(C)c1ccc(C(=O)OC2CCOC2=O)cc1 (configuration not stated)	none
CC1CN(CCC(=O)N[C@@H](Cc2ccccc2)C(N)=O)Cc2ccccc2O1 (some centres not stated)	none
CC(=O)Nc1c2c(nn1-c1ccc(Cl)cc1)CS(=O)(=O)C2	GPR151 activ 7.8 | GPR151 conf act inactive | GPR119 ag inactive
CCOC(=O)COc1ccc(S(=O)(=O)Nc2ccc(C(=O)OCC)cc2)cc1	GPR151 activ 5.0 | GPR151 conf act inactive | GPR119 ag inactive
Nc1cccc(-c2cc(Nc3ccc(Oc4ccccc4)cc3)nc(N)n2)c1	TEAD-YAP inh 52.3, GPR151 activ 4.9 | GPR151 conf act inactive | GPR119 ag inactive
CCCCNC(=O)CSc1nc2n[nH]c(C)c2c(=N)n1-c1ccccc1CC	GPR151 activ 5.9 | GPR151 conf act inactive | GPR119 ag inactive
CCOC(=O)C1=C(C)NC(SCC(=O)Nc2cc(C)on2)=C(C#N)C1c1cccs1 (configuration not stated)	GPR151 activ 5.8 | GPR151 conf act inactive | GPR119 ag inactive
Cc1cc(OCC(N)=O)c2c(C)c(Cc3ccccc3)c(=O)oc2c1	none
CCOc1ccc(C(=O)N2CCc3cc(OC)c(OC)cc3C2COc2ccc(C(=O)OC)cc2)cc1OCC (configuration not stated)	GPR151 activ 20.2 | GPR151 conf act inactive | GPR119 ag inactive
COc1ccc(CN2CCc3cc(OC)c(OC)cc3C2)cc1	none
COc1cccc(C(=O)COC(=O)c2ccc3c(c2)OCO3)c1	GPR151 activ 5.3 | GPR151 conf act inactive | GPR119 ag inactive
CCc1ccc(NC(=O)c2ccc(C(=O)O)cc2C(=O)O)cc1	none
O=C(Nc1ccc(Oc2ccccc2)cc1)Nc1cccc([N+](=O)[O-])c1	GPR151 activ 7.0 | GPR151 conf act inactive | GPR119 ag inactive
Cc1nc(C)c(CN2CCC(C(=O)Nc3ccc(Oc4cccnc4)cc3)CC2)nc1C	none
O=C(/C=C(\O)c1ccc(Cl)cc1)C(=O)Nc1cccc(Cl)c1	none
CCN1C(=O)C(CC(=O)Nc2ccc(OC)cc2)N(Cc2cccs2)C1=S (configuration not stated)	GPR151 activ 5.9 | GPR151 conf act inactive | GPR119 ag inactive
CCNc1nc(Nc2ccc3c(c2)OCO3)c2ncn(CCN3CCCC3=O)c2n1	none
Cc1ccc(NCCNS(=O)(=O)c2cc(C)c(C)cc2C)nn1	GPR151 activ 8.4 | GPR151 conf act inactive | GPR119 ag inactive
CCOC(=O)c1c(N)n(-c2cccc(S(N)(=O)=O)c2)c2nc3ccccc3nc12	none
CC(=O)c1ccc(NC(=O)CN2CCN(Cc3nc4ccccc4n3C)CC2)cc1	GPR151 activ 6.3 | GPR151 conf act inactive | GPR119 ag inactive
COc1cc(OC)cc(C(=O)N2CCN(Cc3ccc(C)cc3)CC2)c1	none
O=C(c1ccc(S(=O)(=O)c2ccc(Br)cc2)c([N+](=O)[O-])c1)N1CCN(c2ccc(F)cc2)CC1	none
CCC(=O)N1CCN(c2ccc(NC(=O)c3ccco3)cc2)CC1	GPR151 activ 5.4 | GPR151 conf act inactive | GPR119 ag inactive
CCN(CC)Cc1c(C(=O)N/N=C/c2cccc([N+](=O)[O-])c2)nnn1-c1nonc1N	GPR151 activ 9.9 | GPR151 conf act inactive | GPR119 ag inactive
